Among the data in PubChem BioAssay (EPA / NIEHS) are outcome and AC50 values, retold here.

Active and inactive are the calls of the source. The calls were made as follows: active = hit-call score of the fitted dose curve at least 0.9, where 1 is the maximum; inactive = score below 0.9.

Read-out in the assay: solute carrier (SLC10A1), SLC10A1 (gene 6554)
Nature of the assay: LTEA_HepaRG_SLC10A1: Life Technologies and Expression Analysis (LTEA) Assay for solute carrier (SLC10A1) using HepaRG (AID 2283657). The settings on record: mRNA level, 48 h; actives raise or lower the signal. The procedure:
LTEA_HepaRG is a cell based, multiplexed-readout assay that uses HepaRG, a human liver cell line, with measurements taken at 48 hours after chemical dosing on a 96-well plate.LTEA_HepaRG_SLC10A1 is one of 102 assay component(s) measured in the LTEA HepaRG cell culture assay. It is a marker of NR mediated transport.Data from the assay component LTEA_HepaRG_SLC10A1 was analyzed into 1 endpoint. This assay endpoint, LTEA_HepaRG_SLC10A1, was analyzed with bidirectional fitting relative to DMSO as the negative control and baseline of activity. Using a type of inducible reporter, measures of mRNA induction for gain or loss-of-signal activity can be used to understand regulation of transcription factor activity. To generalize the intended target to other relatable targets, this assay endpoint is annotated to the transporter intended target family, where the subfamily is sodium/bile acid cotransporter.
A total of 1060 chemcials from the ToxCast library were tested in eight-point concentration-response experiments. Cell culture and cytotoxicity assays were conducted at Thermo Fisher Scientific's Custom Services facility (Madison, WI). A single lot of human HepaRG cells (Thermo Fisher Scientific, Frederick, MD) was used for the cell culture experiments. 96-well format collagen type I coated plates of human HepaRG cells were prepared using established methods. Briefly, cryopreserved HepaRG cells were thawed, plated at a density of approximately 100,000 cells/well in HepaRG Thaw, Plate, and General Purpose media (HPRG770, Thermo Fisher Scientific), and incubated for 48 hours. 0.5% DMSO was selected as vehicle control to balance the requisite need of DMSO in HepaRG cultures to maintain differentiation (for example, baseline metabolism, proportions of hepatocytes vs. cholangiocytes), while enabling further hepatic receptor pathway activation (for example, PXR and CAR) in response to chemical exposure. 48 hours after plating, the culture medium was replaced with HepaRG Serum-Free Incudtion Media. Cells were exposed to each test chemical in duplicate and maintained in CO2 incubators for another 48 hours. Chemical plates were thawed to room temperature and 200x concentrations of treatment groups were prepared. 8-point conentration-reponse curves were made with the highest exposure at 100 uM, followed by half-log dilutions, all in 0.5% DMSO. Each test plate contained variouse controls, induction positive controls (1mM phenobarbital), cytotoxicity positive controls ([…] aflatoxin B1), vehicle controls (0.5% DMSO), and total lysis controls (0.5% DMSO). Cell morphology images were taken using an Essen IncuCyte FLR automated microscope, with six 96-well plates imaged in about 24 minutes. Images were captured and exported and JPEG files. Spent culture media was transfered to black-well plates for the LDH assay, and remaining media was sorted at -80 C for later use. Cells were treated with RLT buffer and frozen until shipped for gene expression analysis. Total RNA was isolated from the cell suspension in 75 uL of Buffer RLT (Qiagen, Germantown, MD 20874) by Quintiles/Expression Analysis (Durham, NC) using a custom isolation procedure. Total RNA from each plate well was transferred to a preamplification plate. Fluidigm's 96.96 Dynamic ArrayTM (Fluidigm, Amsterdam, the Netherlands) technology was used for gene expression analyses by quantitative reverse transcription polymerase chain reaction (qRT-PCR, performed by Quintiles/Expression Analysis, Durham, NC)89. Standard TaqManTM Assays (Applied Biosystems/ThermoFisher Scientific, Foster City, CA) were used to assess the expression of 93 genes selected based on their selectivity and sensitivity to important hepatic receptors known to be modulated by environmental chemicals; importance in human hepatocyte functionality; and hepatotoxicity. […]
Regarding `CCc1cccc(CC)c1N(COC)C(=O)CCl`, the call was inactive.

What is called AC50 is the concentration at which the activity in the assay is half-maximal. For the molecule `CCOC(=O)CC(SP(=O)(OC)OC)C(=O)OCC` (stereo not given), the AC50 was 10.1 µM (active).

As for `CC(COc1ccc(Oc2ccccc2)cc1)Oc1ccccn1` (stereo not given), the AC50 was 27.9 µM (active).

In the case of `CNC(=O)Oc1cccc2c1OC(C)(C)O2`, the molecule was called inactive.

As for `CC[C@H](C)[C@H]1O[C@]2(C=C[C@@H]1C)C[C@@H]1C[C@@H](C/C=C(\C)[C@@H](O[C@H]3C[C@H](OC)[C@@H](O[C@H]4C[C@H](OC)[C@@H](NC)[C@H](C)O4)[C@H](C)O3)[C@@H](C)/C=C/C=C3\CO[C@@H]4[C@H](O)C(C)=C[C@@H](C(=O)O1)[C@]34O)O2`, the AC50 is 5 µM (active).

As for `CSc1nc(NC(C)C)nc(NC(C)C)n1`, the concentration at half-maximal activity (AC50) was 61.6 µM (active).

On to `CCOP(=S)(Oc1cnc(C(C)(C)C)nc1)OC(C)C` (stereo not given), for which the AC50 was 16.5 µM (active).

On to `CCOP(=S)(OCC)Oc1ccc2c(C)c(Cl)c(=O)oc2c1`, for which the AC50 is 70.7 µM (active).

For the molecule `CCCCN(CC)c1c([N+](=O)[O-])cc(C(F)(F)F)cc1[N+](=O)[O-]`, the molecule was called inactive.

`CC1(C(=O)Nc2ccc(O)c(Cl)c2Cl)CCCCC1`: the molecule was classed as inactive.
